Inconclusive results are not listed. Where a call stands in place of a potency, no number is given. Calls of active or inactive are those of the source. Calls come from the whole dose curve; as a rule, active = well fitted cell-killing curve with a large enough effect; inconclusive = small, poorly fitted or top-dose-only effect, or effect the other way; inactive = flat fitted curve, though single readings scatter. *1 amine or outer side, *2 acyl side, *3 side chain or, on linkers, in order; H or OH if unused. Where a SMILES comes first, the peptide text is derived from it. [ ]: non-standard residue; d: D form. The star is where a group is joined. X13 = O=C(C(CC(O)CO)O[*:1])[*:2]; NMeV = CN[CH](C(=O)O)C(C)C; βNA = c1ccc2cc(N*)ccc2c1; Cbz = O=C(OCc1ccccc1)*; NMeA = CN[CH](C)C(=O)O; βAla = NCCC(=O)O
Test system: Es-2
Test: Primary qHTS to identify gynecologic anti-cancer compounds using libraries of approved drugs and bioactive compounds (AID 1345084); note: nearly all actives have a fitted effect of over 55% in size
Conditions: Gynecologic cancer cell panel viability, ATPlite luminescence, 48 h; series mostly up to 57.5 µM
Procedure, shortened: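 Cytotoxicity screen measuring ATP content by luciferase luminescence. Each compound is applied at five concentrations for 48 h at 37 C with 5% CO2.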

Row | SMILES | Potency | activity change, negative = cytotoxicity
1 | NC(N)=NCCC[C@H](NC(=O)c1sccc1NS(=O)(=O)c1cccc2nsnc12)C(=O)O | inactive | –
2 | Nc1ccc(-n2nc(C(F)(F)F)cc2C(F)(F)F)cc1 | inactive | –
3 | C[C@H](O)C(O)(C(=O)OCc1ccccc1NC(=O)CCC(N)C(=O)O)[C@H](C)O (some centres undefined) | inactive | –
4 | CC[C@H](NC(=O)c1c(O)c(-c2ccccc2)nc2ccccc12)c1ccccc1 | inactive | –
5 | CC/C=C/C(O)C(O)C1=C(C)C(=O)C2(O1)C(=O)NC(OC)(C(=O)c1ccccc1)C2O (centres undefined) | inactive | –
6 | Fc1cccc(CN(C2=NCCN2)c2c(Cl)cccc2Cl)c1 | inactive | –
7 | O=C(O)CCc1cccc(O)c1O[C@@H]1O[C@H](CO)[C@@H](O)[C@H](O)[C@H]1O | inactive | –
8 | CCC(C)/C=C(C)/C=C/C1=CC2=CC(=O)C(C)(O)C(OC(C)=O)C2CO1 (centres undefined) | inactive | –
9 | CC1CC(O)/C=C/C(O)/C=C\C(=O)O1 (centres undefined) | inactive | –
10 | CC(C)CC(NC(=O)OCc1ccccc1)C(=O)NC(CC(C)C)C(=O)NC(CCC(=O)O)C(=O)Nc1ccc2ccccc2c1 (stereo not drawn) (Cbz-Leu-Leu-Glu-βNA; configuration not given here) | inactive | –
11 | COCc1c(O)c(C(=O)O)c(C)c2c1OC(=O)c1c(C)cc(O)c(CO)c1O2 | inactive | –
12 | C=C(C(=O)O)C1CC(O)C2(C)CCCC(C)(O)C2C1 (centres undefined) | inactive | –
13 | C=C[C@H]1[C@H](O[C@@H]2O[C@H](CO)[C@@H](O)[C@H](OC(=O)/C=C/c3ccc(O)c(OC)c3)[C@H]2O)OC=C2C(=O)OCC[C@]21O | inactive | –
14 | COC(=O)C1(O)C(OC(C)=O)CCC2C3(CC(c4ccoc4)OC3=O)C(C)=CCC21C(=O)OC (centres undefined) | inactive | –
15 | O=C(Nc1cc(-c2ccccc2)nn1-c1ccccc1F)c1ccc([N+](=O)[O-])cc1 | inactive | –
16 | Cc1sc(C)c(C(=O)NC2(c3ccc(C(=O)O)cc3)CC2)c1Cc1ccc(C(F)(F)F)cc1 | inactive | –
17 | COc1cc([C@@H](O[C@@H]2O[C@H](CO)[C@@H](O)[C@H](O)[C@H]2O)[C@@H]2CO[C@H](c3ccc(O)c(OC)c3)[C@H]2CO)ccc1O | inactive | –
18 | CC(C)NC(=O)c1ccc(C#Cc2ccncc2)cn1 | inactive | –
19 | O=C(O)CC/C=C\C[C@H]1CO[C@@H](c2ccccc2Cl)O[C@H]1c1ccccc1O | inactive | –
20 | CC(C)=CCc1cc(O[C@@H]2O[C@H](CO[C@@H]3OC[C@](O)(CO)[C@H]3O)[C@@H](O)[C@H](O)[C@H]2O)ccc1O | inactive | –

Row | SMILES | Potency | activity change, negative = cytotoxicity
21 | CC1(C)[C@@H]2CC=C(CO[C@@H]3O[C@H](CO[C@@H]4OC[C@H](O)[C@H](O)[C@H]4O)[C@@H](O)[C@H](O)[C@H]3O)[C@H]1C2 | inactive | –
22 | COc1ccc(C2C(C(=O)O)C(C(=O)O)C2c2ccc(OC)cc2O[C@@H]2O[C@H](CO)[C@@H](O)[C@H](O)[C@H]2O)c(O[C@@H]2O[C@H](CO)[C@@H](O)[C@H](O)[C@H]2O)c1 (some centres undefined) | inactive | –
23 | C=C(C)C1CCC2(C(=O)OC3OC(COC4OC(CO)C(O)C(O)C4O)C(OC4OC(C)C(O)C(O)C4O)C(O)C3O)CCC3(C(=O)O)C(CCC4C5(C)CCC(=O)C(C)(C)C5CCC43C)C12 (centres undefined) | – | -14% [at 11.6 µM] (inactive)
24 | CC1=C(CC/C(C)=C/C(=O)O)[C@@]2(C)CCCC(C)(C)C2CC1=O (some centres undefined) | inactive | –
25 | C[C@]12CCC[C@](C)(C(=O)O)C1[C@@H](O)[C@@H](O)C13CC(CCC12)C(CO)(O[C@@H]1O[C@H](CO)[C@@H](O)[C@H](O)[C@H]1O)C3 (some centres undefined) | inactive | –
26 | COc1cc(O)cc(C)c1C(=O)O[C@H]1[C@@H](O)[C@@H](n2ccc(=O)[nH]c2=O)O[C@@H]1CO | inactive | –
27 | C=C1C(=O)O[C@@H]2C[C@]3(C)[C@@H](CCC(C)=O)[C@@H]3C[C@H]12 | inactive | –
28 | C=C1CC[C@@]2(OC1)O[C@H]1CC3[C@@H]4CC=C5C[C@@H](O)C[C@@H](O[C@@H]6OC[C@H](O)[C@H](O)[C@H]6O[C@@H]6O[C@@H](C)[C@H](O)[C@@H](O)[C@H]6O)[C@]5(C)C4CC[C@]3(C)[C@H]1[C@@H]2C (some centres undefined) | inactive | –
29 | C/C=C(\C)C(=O)OCC1OC(OCC2OC(OC3(CO)OC(CO)C(O)C3O)C(O)C(O)C2O)C(O)C(O)C1O (centres undefined) | inactive | –
30 | COC(=O)C1=CO[C@@H](O[C@@H]2O[C@H](CO)[C@@H](O)[C@H](O)[C@H]2O)/C(=C\CO)[C@@H]1CC(=O)OCCc1ccc(O)cc1 | inactive | –
31 | CCC(C)C1NC(=O)C2CCCN2C(=O)C(CC(O)CO)OC(=O)CCNC(=O)C(C)N(C)C(=O)C(C(C)C)N(C)C1=O (centres undefined) (cyclo([X13]PI[NMeV][NMeA][βAla]); configuration not given here) | inactive | –
32 | O=C(C[C@@H]1C(C(=O)O)=CO[C@@H](O[C@@H]2O[C@H](CO)[C@@H](O)[C@H](O)[C@H]2O)/C1=C\CO)OCCc1ccc(O)cc1 | inactive | –
33 | COC(=O)[C@H](O)[C@H]1C(C)(C)[C@H](OC(C)=O)[C@@]2(O)C(=O)[C@]1(C)C1CC[C@]3(C)C(CC(=O)O[C@H]3c3ccoc3)[C@]13O[C@@H]32 (some centres undefined) | inactive | –
34 | CC(=O)c1c(C)cccc1O[C@@H]1O[C@H](CO)[C@@H](O)[C@H](O)[C@H]1O | inactive | –
35 | C/C=C(\C)C(=O)OC1CC2C(CC=C3CC(OC4CC(OC)C(OC5CC(OC)C(OC6CC(OC)C(OC7CC(OC)C(OC8CC(OC)C(OC9OC(CO)C(O)C(O)C9O)C(C)O8)C(C)O7)C(C)O6)C(C)O5)C(C)O4)CCC32C)C2(O)CCC(C(C)=O)C12C (centres undefined) | – | 2.25% [at 6.55 µM] (inactive)
36 | COc1ccc2[nH]c(S(=O)Cc3ncc(C)c(OC)c3C)nc2c1 (centres undefined) | inactive | –
37 | COc1cc(C)c(C(=O)OC2C(C)OC(OC3CCC(C)C4C3C=C(C)C3/C(C)=C\CC/C(C)=C/C5(C)C=C(C(=O)O)C(C)CC56OC(=O)/C(=C(\O)C34C)C6=O)C(O)C2O)c(OC)c1 (centres undefined) | – | 6.73% [at 11.6 µM] (inactive)
38 | COc1ccc(/C=C/C(=O)O[C@@H]2[C@@H](O[C@@H]3O[C@H](CO)[C@@H](O)[C@H](O)[C@H]3O)[C@@H](O)[C@H](O[C@H]3C4C=CO[C@@H](O[C@@H]5O[C@H](CO)[C@@H](O)[C@H](O)[C@H]5O)C4[C@@]4(CO)O[C@@H]34)O[C@H]2C)cc1 (some centres undefined) | – | 3.1% [at 11.6 µM] (inactive)
39 | CC(C)C1NC(=O)C(CC2(O)c3ccccc3N3C(=O)C(Cc4ccccc4)NC32)NC1=O (centres undefined) | inactive | –
